Data taken from PubChem BioAssay (NCATS).
“And” between values parts separate entries of the source, which are not always exact repeats. Equal entries are not always repeated. Inconclusive results are not listed. The source made the active and inactive calls. Unless noted, calls follow the shape of the dose curve; as a rule, active = well fitted curve in the direction sought with a large enough effect; inconclusive = small, poorly fitted or top-dose-only effect, or another doubt; inactive = no such curve, though single readings can be large; an effect the other way counts as inactive or inconclusive.

Columns and labels:
[1] = qHTS assay to identify small molecule inhibitors of chordoma cells - UCH-1 (AID 1259355); also: nearly all actives have a fitted effect of over 55% in size; also: potency is read from the fitted curve at half-maximal effect; series mostly up to about 46 µM
Procedure, shortened: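 Luminescent ATP read-out (CellTiter-Glo, 30min at room temperature) measured viability of UCH-1 cells exposed for 48hr to test drugs at 15 concentrations, co-dosed with a five-agent combination of auranofin, camptothecin, doxorubicin, rubitecan and topotecan.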

[2] = P-glycoprotein substrates identified in KB-8-5-11 adenocarcinoma cell line, qHTS therapeutic library screen (AID 1346987); also: nearly all actives have a fitted effect of over 65% in size; also: potency is read from the fitted curve at half-maximal effect
Procedure, shortened: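 Steps: plate 500 KB-8-5-11 cells/well in DMEM + 10% FCS (colchicine removed); pin compounds in dose-response; incubate 72 h, 37 degree C, 5% CO2; add CellTiter-Glo, 5 min; read luminescence.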

[3] = biological target: Atrial natriuretic peptide receptor 1 (Homo sapiens) (UniProt P16066); assay: Natriuretic polypeptide receptor (hNpr1) antagonism - Pilot screen (AID 1347049; calls by dose curve;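 also: agonist-evoked cGMP luminescence read 20 min after hNppA addition; series mostly up to about 58 µM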)
Chain of Atrial natriuretic peptide receptor 1 (Homo sapiens) (P16066 whole entry, looked up): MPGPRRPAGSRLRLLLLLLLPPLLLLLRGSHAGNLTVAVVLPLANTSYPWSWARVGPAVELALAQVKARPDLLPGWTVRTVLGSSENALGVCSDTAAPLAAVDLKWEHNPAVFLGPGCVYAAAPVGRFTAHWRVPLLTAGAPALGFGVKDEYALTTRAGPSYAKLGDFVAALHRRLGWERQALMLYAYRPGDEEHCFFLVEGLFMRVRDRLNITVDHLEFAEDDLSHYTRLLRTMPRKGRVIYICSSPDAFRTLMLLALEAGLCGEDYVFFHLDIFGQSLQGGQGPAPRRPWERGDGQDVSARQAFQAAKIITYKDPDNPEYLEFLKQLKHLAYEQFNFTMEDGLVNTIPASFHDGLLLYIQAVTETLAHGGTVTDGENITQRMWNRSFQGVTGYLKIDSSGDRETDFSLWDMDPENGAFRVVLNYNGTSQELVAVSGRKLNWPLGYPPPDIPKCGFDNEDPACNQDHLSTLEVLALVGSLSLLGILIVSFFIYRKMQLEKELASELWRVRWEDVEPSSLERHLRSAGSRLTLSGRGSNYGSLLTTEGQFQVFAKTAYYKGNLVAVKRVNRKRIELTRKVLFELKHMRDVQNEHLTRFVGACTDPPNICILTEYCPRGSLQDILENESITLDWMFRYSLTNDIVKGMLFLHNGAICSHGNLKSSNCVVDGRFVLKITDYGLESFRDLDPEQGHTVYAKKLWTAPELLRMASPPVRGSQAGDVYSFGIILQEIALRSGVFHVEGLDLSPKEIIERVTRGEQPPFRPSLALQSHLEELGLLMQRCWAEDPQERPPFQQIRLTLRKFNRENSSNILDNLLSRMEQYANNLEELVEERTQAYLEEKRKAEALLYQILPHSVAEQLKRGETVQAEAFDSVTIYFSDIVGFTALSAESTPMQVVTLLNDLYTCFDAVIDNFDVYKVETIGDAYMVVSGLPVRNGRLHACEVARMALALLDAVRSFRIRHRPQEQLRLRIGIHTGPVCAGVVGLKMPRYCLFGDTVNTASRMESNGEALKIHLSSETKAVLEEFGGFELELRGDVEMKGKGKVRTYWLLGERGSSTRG
Procedure, shortened: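 HEK293 cells co-expressing hNpr1 and the GloSensor pGS-40F cGMP luciferase sensor were preloaded with 2% GloSensor reagent for 2 h. Compounds were added for 30 min at room temperature, then cells were stimulated with 0.1 nM hNppA for 20 min before luminescence readout.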

[4] = biological target: Atrial natriuretic peptide receptor 2 (Homo sapiens) (UniProt P20594); assay: Natriuretic polypeptide receptor (hNpr2) antagonism - Pilot subtype selectivity assay (AID 1347050; calls by dose curve)
Chain of Atrial natriuretic peptide receptor 2 (Homo sapiens) (P20594 whole entry, looked up): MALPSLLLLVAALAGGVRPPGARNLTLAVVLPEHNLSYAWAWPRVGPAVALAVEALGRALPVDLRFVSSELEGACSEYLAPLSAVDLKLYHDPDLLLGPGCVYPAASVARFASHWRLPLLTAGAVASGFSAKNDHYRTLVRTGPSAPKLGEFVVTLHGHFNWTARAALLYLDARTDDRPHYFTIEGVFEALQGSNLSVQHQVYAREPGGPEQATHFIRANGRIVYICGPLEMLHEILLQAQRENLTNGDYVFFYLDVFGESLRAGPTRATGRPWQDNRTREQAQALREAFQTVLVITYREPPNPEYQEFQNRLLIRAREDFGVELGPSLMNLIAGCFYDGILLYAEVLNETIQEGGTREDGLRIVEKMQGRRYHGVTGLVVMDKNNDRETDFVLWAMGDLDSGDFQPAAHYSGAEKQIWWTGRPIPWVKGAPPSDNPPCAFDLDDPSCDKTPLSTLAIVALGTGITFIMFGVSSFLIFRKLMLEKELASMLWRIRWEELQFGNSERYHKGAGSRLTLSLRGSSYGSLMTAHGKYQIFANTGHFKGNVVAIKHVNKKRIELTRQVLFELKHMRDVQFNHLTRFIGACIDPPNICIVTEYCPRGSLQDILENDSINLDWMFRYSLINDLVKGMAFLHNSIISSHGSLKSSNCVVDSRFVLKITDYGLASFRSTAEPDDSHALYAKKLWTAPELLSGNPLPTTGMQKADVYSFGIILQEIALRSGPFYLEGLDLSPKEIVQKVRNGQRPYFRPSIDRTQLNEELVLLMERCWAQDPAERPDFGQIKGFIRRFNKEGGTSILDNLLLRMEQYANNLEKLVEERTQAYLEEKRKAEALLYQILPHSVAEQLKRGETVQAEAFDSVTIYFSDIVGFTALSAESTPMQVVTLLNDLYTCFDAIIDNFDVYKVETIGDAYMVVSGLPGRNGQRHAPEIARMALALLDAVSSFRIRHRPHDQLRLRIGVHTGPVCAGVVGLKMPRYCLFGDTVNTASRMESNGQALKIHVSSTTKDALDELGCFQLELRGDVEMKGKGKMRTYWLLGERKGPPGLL
Procedure, shortened: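 cGMP-sensor HEK293/hNpr2 cells; 2% GloSensor reagent 2 h RT; compounds 30 min; baseline luminescence read; 1 nM hNppC agonist 20 min RT; final luminescence read by CCD camera. Antagonism = reduced post-agonist signal.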

[5] = biological target: T1, Tyrosine-protein phosphatase non-receptor type substrate 1 (Homo sapiens) + Leukocyte surface antigen CD47 (Homo sapiens) (UniProt P78324+Q08722); assay: CD47-SIRPalpha protein protein interaction - LANCE assay qHTS validation (AID 1347057; active = well fitted curve in the direction sought with a large enough effect in the signal ratio, with a control signal flat, not every such curve was filed as active; the % refers to the signal ratio; also: series mostly up to about 38 µM)
T1 sequence (P78324 whole entry, looked up): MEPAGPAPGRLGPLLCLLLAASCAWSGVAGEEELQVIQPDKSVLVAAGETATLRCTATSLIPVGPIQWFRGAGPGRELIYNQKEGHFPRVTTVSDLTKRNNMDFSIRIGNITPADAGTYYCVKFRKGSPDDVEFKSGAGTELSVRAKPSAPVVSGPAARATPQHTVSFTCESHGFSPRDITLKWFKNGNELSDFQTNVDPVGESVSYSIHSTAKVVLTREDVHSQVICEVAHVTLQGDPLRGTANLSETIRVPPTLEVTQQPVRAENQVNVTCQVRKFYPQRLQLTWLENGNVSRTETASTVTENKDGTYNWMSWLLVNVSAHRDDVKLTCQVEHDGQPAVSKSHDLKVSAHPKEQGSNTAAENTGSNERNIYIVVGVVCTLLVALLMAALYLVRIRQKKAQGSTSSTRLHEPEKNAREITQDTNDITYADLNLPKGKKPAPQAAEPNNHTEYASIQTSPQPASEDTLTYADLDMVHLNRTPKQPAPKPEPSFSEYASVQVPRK
T1 sequence (Q08722 whole entry, looked up): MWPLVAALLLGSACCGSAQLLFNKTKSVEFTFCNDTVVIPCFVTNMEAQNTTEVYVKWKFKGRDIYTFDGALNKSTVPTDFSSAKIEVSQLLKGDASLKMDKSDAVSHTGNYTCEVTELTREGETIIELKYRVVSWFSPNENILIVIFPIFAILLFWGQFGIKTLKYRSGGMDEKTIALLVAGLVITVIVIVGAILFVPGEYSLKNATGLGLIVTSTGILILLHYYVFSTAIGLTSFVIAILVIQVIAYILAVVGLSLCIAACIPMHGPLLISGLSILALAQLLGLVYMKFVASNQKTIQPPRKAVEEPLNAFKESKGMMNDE
Procedure, shortened: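 First, His-tagged CD47 and Eu-labelled anti-His antibody met the compound for 30 min; next, site-specifically biotinylated SIRPalpha was added for 30 min; finally streptavidin-APC was added before reading the TR-FRET ratio.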

[6] = biological target: T1, Tyrosine-protein phosphatase non-receptor type substrate 1 (Homo sapiens) + Leukocyte surface antigen CD47 (Homo sapiens); assay: CD47-SIRPalpha protein protein interaction - HTRF assay qHTS validation (AID 1347058; active = well fitted curve in the direction sought with a large enough effect in the signal ratio, not every such curve was filed as active; the % refers to the signal ratio;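 also: recombinant soluble extracellular CD47 with His tag and biotinylated SIRPalpha domains; series mostly up to about 38 µM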)
Procedure, shortened: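 TR-FRET read (Ch1/Ch2 ratio) of soluble extracellular CD47 and Avi-biotinylated SIRPalpha domains in PBS pH 7.4 with 0.05% IGEPAL; 7-point compound titration. Sequential 30 min room-temperature steps; non-biotinylated SIRPalpha as control inhibitor.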

[7] = biological target: Parathyroid hormone/parathyroid hormone-related peptide receptor (Homo sapiens) (UniProt Q03431); assay: qHTS for PTHR1 Agonists: Optimization Screen against the NCGC LOPAC library (AID 1347079);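 also: GloSensor cAMP luminescence in HEK-293 GP2 cells expressing human PTHR1 with IBMX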
Chain of Parathyroid hormone/parathyroid hormone-related peptide receptor (Homo sapiens) (Q03431 whole entry, looked up): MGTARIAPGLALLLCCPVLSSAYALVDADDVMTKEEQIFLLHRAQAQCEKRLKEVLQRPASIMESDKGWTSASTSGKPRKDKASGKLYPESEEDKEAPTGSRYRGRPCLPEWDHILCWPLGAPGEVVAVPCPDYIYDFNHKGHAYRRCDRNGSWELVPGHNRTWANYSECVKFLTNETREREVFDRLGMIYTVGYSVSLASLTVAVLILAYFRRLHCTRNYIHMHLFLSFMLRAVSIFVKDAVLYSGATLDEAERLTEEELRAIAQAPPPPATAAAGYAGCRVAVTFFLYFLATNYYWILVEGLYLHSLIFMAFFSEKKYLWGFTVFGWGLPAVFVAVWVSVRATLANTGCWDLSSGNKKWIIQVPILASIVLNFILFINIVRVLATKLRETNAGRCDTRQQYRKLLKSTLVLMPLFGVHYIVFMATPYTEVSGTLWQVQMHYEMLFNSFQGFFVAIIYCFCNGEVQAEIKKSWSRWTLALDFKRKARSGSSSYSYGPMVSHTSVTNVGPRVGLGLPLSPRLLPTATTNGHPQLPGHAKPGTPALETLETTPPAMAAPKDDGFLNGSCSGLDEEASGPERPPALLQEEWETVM
Procedure, shortened: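 Agonist readout: GloSensor cAMP luminescence, read after 15 min at room temperature. HEK-293-derived GP2 line carries PTHR1; compounds tested as a titration for 1 hr at 37C in presence of IBMX. M-PTH (1-15) served as control.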

[8] = qHTS for Inhibitors of the Functional Ribonucleoprotein Complex (vRNP) of Lassa (LASV) Arenavirus: LASV Primary Screen - GLuc reporter signal (AID 1347082; calls by dose curve; tested in HEK293 reporter line; also: nearly all actives have a fitted effect of over 60% in size; also: potency is read from the fitted curve at half-maximal effect)
[9] = biological target: Nucleoprotein (Lymphocytic choriomeningitis virus (strain Armstrong)) (UniProt P09992); assay: qHTS for Inhibitors of the Functional Ribonucleoprotein Complex (vRNP) of Lymphocytic Choriomeningitis Arenaviruses (LCMV): LCMV Primary Screen - GLuc reporter signal (AID 1347086; calls by dose curve; also: nearly all actives have a fitted effect of over 70% in size; also: potency is read from the fitted curve at half-maximal effect)
Chain of Nucleoprotein (Lymphocytic choriomeningitis virus (strain Armstrong)) (P09992 whole entry, looked up): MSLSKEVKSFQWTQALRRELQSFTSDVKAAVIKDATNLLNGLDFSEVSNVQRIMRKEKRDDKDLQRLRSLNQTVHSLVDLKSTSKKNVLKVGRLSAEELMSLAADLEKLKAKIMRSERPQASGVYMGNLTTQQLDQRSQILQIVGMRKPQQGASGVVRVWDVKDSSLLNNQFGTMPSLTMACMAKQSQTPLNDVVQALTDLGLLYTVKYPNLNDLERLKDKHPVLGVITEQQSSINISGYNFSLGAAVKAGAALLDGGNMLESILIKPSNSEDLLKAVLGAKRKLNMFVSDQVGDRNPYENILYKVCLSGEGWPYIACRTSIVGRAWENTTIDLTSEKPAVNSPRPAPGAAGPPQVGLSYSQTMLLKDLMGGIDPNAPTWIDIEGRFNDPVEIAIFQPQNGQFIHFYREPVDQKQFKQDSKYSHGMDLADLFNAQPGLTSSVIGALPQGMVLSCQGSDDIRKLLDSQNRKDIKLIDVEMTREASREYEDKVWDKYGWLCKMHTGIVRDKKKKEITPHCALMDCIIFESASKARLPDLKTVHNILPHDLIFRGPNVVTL

[10] = NS1 protein of Zika virus - qHTS assay to identify small molecule inhibitors in human HEK 293 cells (AID 1347053); also: series mostly up to about 46 µM; nearly all actives have a fitted effect of over 55% in size
Procedure, shortened: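 HEK 293 cells pretreated with compound for 1 h, then infected with ZIKV MR766 (MOI 0.5) for 24 h at 37 C. NS1 detected by TR-FRET with two anti-NS1 antibodies; normalized to uninfected (0%) and infected (100%) wells.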

[11] = Natriuretic polypeptide receptor (hNpr1) antagonism - Pilot counterscreen GloSensor control cell line (AID 1347045; calls by dose curve; also: series mostly up to about 38 µM)
Procedure, shortened: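 Luminescence was read before and 20 min after adding 50 uM SNP, which stimulates soluble guanylyl cyclase. The HEK293 cells expressing the GloSensor cGMP sensor had been preloaded with 2% reagent for 2 h and treated with compound.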

[12] = qHTS for Inhibitors of the Functional Ribonucleoprotein Complex (vRNP) of Lassa (LASV) Arenavirus: Viability assay - alamar blue signal for LASV Primary Screen (AID 1347083; calls by dose curve; tested in HEK293 reporter line; also: series mostly up to about 57 µM; nearly all actives have a fitted effect of over 80% in size)
[13] = qHTS for Inhibitors of the Functional Ribonucleoprotein Complex (vRNP) of Lymphocytic Choriomeningitis Arenaviruses (LCMV): Viability assay - alamar blue signal for LCMV Primary Screen (AID 1347085; calls by dose curve; tested in HEK293 reporter line; also: series mostly up to about 57 µM; nearly all actives have a fitted effect of over 80% in size)

Measured: Potency

Fc1ccc(C(OCCN2CCN(CCCc3ccccc3)CC2)c2ccc(F)cc2)cc1
inactive: [3] | [4] | [5] | [6] | [7]
active: [1] 31.6 µM | [2] 10.5 µM | [8] 34.3 µM | [9] 30.6 µM

C[C@H]1O[C@@H](O[C@H]2[C@@H](O)C[C@H](O[C@H]3[C@@H](O)C[C@H](O[C@H]4CC[C@@]5(C)[C@H](CC[C@@H]6[C@@H]5CC[C@]5(C)[C@@H](C7=CC(=O)OC7)CC[C@]65O)C4)O[C@@H]3C)O[C@@H]2C)C[C@H](O)[C@@H]1O
active: [1] 0.112 µM | [2] 65.1 nM and 76.9 nM
inactive: [10]

c1ccc(C2CC2)c(OCC2=NCCN2)c1
inactive: all assays above

CC(=O)[C@H]1CC[C@H]2[C@@H]3CC[C@H]4C[C@](C)(O)CC[C@]4(C)[C@H]3CC[C@]12C
not listed: [3]
inactive: all other assays above

Oc1ccccc1-c1ccccc1
inactive: [1] | [2] | [10] | [8] | [12] | [13] | [9]

CCOP(=S)(OCC)Oc1cc(C)nc(C(C)C)n1
inactive: [1] | [2] | [10] | [8] | [12] | [13] | [9]

Cc1ncc(CNC(=O)N(CCCl)N=O)c(N)n1
inactive: all assays above
